Our source for the growth inhibition values is PubChem BioAssay (NCI).

Experiment [1] is described as follows: NCI Yeast Anticancer Drug Screen. Data for the rad50 strain (AID 155).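 Also: 0% = growth of vehicle-only cultures of the same strain.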 Particulars: S. cerevisiae rad50 strain growth inhibition; at 50.0 µM; hits give high values. The essentials:
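DNA repair mutant yeast, compound exposure, growth read-out; inhibition is taken relative to vehicle.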

Experiment [2] in a line: NCI Yeast Anticancer Drug Screen. Data for the mec2-1 strain (AID 157). Particulars: S. cerevisiae mec2-1 strain, at 50.0 µM, hits give high values. The procedure, abridged: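 Each compound was tested on mec2-1 yeast, a strain altered in DNA damage repair or cell cycle control. Growth inhibition is reported relative to vehicle.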
Experiment [3] is described as follows: NCI Yeast Anticancer Drug Screen. Data for the sgs1 mgt1 strain (AID 161).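 Also: 0% = growth of cultures given vehicle only.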 Particulars: S. cerevisiae sgs1 mgt1 strain, at 50.0 µM, hits give high values. The procedure, abridged: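 Read-out: growth inhibition vs vehicle controls. Cells: mutant yeast strain deficient in DNA damage repair.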
The nature of experiment [4]: NCI Yeast Anticancer Drug Screen. Data for the cln2 rad14 strain (AID 165).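 Also: 0% = growth equal to vehicle treated cultures.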 To be noted: S. cerevisiae cln2 rad14 strain, at 50.0 µM, hits give high values. The procedure, abridged: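 Test compounds were added to cln2 rad14 yeast cultures; inhibition of growth was then determined by comparison with vehicle treatment.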
The nature of experiment [5]: NCI Yeast Anticancer Drug Screen. Data for the bub3 strain (AID 167). Particulars: S. cerevisiae bub3 mutant strain, at 50.0 µM, hits give high values. The essentials: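 In this screen, a yeast mutant lacking normal mitotic checkpoint function is challenged with compound. Relative growth versus vehicle gives the inhibition value.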
Experiment [6] in a line: NCI Yeast Anticancer Drug Screen. Data for the mlh1 rad18 strain (AID 175). Particulars: S. cerevisiae mlh1 rad18 strain growth inhibition; at 50.0 µM; hits give high values. The procedure, abridged:
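Inhibition values reflect reduced growth of mutant yeast versus vehicle-treated controls following compound exposure; the mutations affect DNA damage repair.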

The panel holds about 79,000 compounds, 15% with a hit somewhere; the sample as a whole holds those more often. Unmarked numbers belong to inactive results. Calls of active or inactive are those of the source. Rule as the data show it: active = growth inhibition above about 70%; inactive = the rest.

Consider `O=CNCO`, for which the growth inhibition in experiment [1] was 19.6%; in experiment [2], 14.2%; in experiment [3] it was 22.6%; in experiment [4], 18.9%; in experiment [5], 8.5%; in experiment [6], 19.1%.
`N#CC(C#N)SCc1ccccc1`: the growth inhibition in experiment [1] was 17.1%; in experiment [2] it was 2.25%; in experiment [3], -5.4%; in experiment [4], 6.25%; in experiment [5] it was 9.3%; in experiment [6], 17.8%.
With `CC(=O)OCCOCNC(=S)N/N=C/c1ccc([N+](=O)[O-])s1`, the growth inhibition is 35.4% in experiment [1]; -5.2% in experiment [2]; 23.9% in experiment [3]; 32.5% in experiment [4]; 2.7% in experiment [5]; 12.6% in experiment [6].
For `OC1CC2CCC(C1)N2c1ccccc1` (stereo not drawn), the growth inhibition in experiment [1] is 2.35%; in experiment [2], 4.95%; in experiment [3], 16.6%; in experiment [4], -29.9%; in experiment [5], 19.1%; in experiment [6], 14.3%.
With `O=C(N/C(=C\c1ccccc1)C(=O)N1CCNCC1)c1ccccc1`, the growth inhibition in experiment [1] is -1%; in experiment [2] it was 5.3%; in experiment [3], 0.65%; in experiment [4] it was -26.8%; in experiment [5], 1.15%; in experiment [6], 9.65%.
As to `COC(=O)c1cnc2nc(N3CCOCC3)[nH]n2c1=O`, the growth inhibition in experiment [1] is 8.3%; in experiment [2], -0.3%; in experiment [3], -1.25%; in experiment [4], 4.1%; in experiment [5], -4.7%; in experiment [6], -10.5%.
With `Cc1ccc(S(=O)(=O)Oc2ccc(N(CC(=O)O)S(=O)(=O)c3ccc(C)cc3)cc2)cc1`, the growth inhibition in experiment [1] was 45.3%; in experiment [2], 9.8%; in experiment [3], 29.4%; in experiment [4], 11.8%; in experiment [5], -1.35%; in experiment [6] it was 17.5%.
Regarding `CCN(CC)C(=S)Oc1cc(C)nc(SCC(=O)c2ccc(Cl)cc2)n1`, the growth inhibition in experiment [1] is 22.6%; in experiment [2] it was -18.8%; in experiment [3] it was 41.2%; in experiment [4] it was 29.2%; in experiment [5], 30.8%; in experiment [6], 28.4%.
Take `O=S1(=O)NC2CCC3NS(=O)(=O)NC4CCC(N1)N4S(=O)(=O)N23` (stereo not drawn): the growth inhibition was -3.75% in experiment [1]; -17.4% in experiment [2]; -4.1% in experiment [3]; 6.6% in experiment [4]; -0.55% in experiment [5]; -8.25% in experiment [6].
Take `IC1CCC2OC1CCC2I` (stereo not drawn): the growth inhibition in experiment [1] is 2.8%; in experiment [2] it was 1.75%; in experiment [3] it was -3.85%; in experiment [4], -8.35%; in experiment [5], -5.05%; in experiment [6], 11.8%.
As for `COc1cc([N+](=O)[O-])c(C=O)c(C(=O)O)c1OC`, the growth inhibition in experiment [1] was 6.5%; in experiment [2], -1.85%; in experiment [3], -10.3%; in experiment [4], 13.7%; in experiment [5] it was 1.75%; in experiment [6], 4.9%.
As to `CC(=O)NC(CCCCNC(=O)N(C)N=O)C(=O)NCc1ccccc1` (stereo not drawn), the growth inhibition in experiment [1] is -41.1%; in experiment [2] it was -17.6%; in experiment [3], -12.2%; in experiment [4], -4.3%; in experiment [5], -26.8%; in experiment [6], -12.8%.
On to `CCOC(=O)C1C(c2ccc(N(C)C)cc2)c2cc3c(cc2OC1(C)N1CCCC1)OCO3` (stereo not drawn), for which the growth inhibition in experiment [1] was -13.6%; in experiment [2], 9.1%; in experiment [3], -2.1%; in experiment [4], 14.3%; in experiment [5], -3.15%; in experiment [6], 2.85%.
For the compound `CC1([N+](=O)[O-])COC2(CCCCC2)OC1`, the growth inhibition in experiment [1] is 18.2%; in experiment [2], 9.75%; in experiment [3] it was -6.1%; in experiment [4], -22.1%; in experiment [5] it was 4.3%; in experiment [6] it was 24.2%.
Regarding `O=C(O)c1ccc2c(Cl)ccc3c2c1CC3`, the growth inhibition in experiment [1] was 11.7%; in experiment [2] it was -0.8%; in experiment [3] it was 9.05%; in experiment [4], -32.5%; in experiment [5] it was -26.2%; in experiment [6], 21.5%.
Regarding `CC(=O)/C(=C\c1ccc([N+](=O)[O-])o1)C(=O)CCN(C)C`, the growth inhibition in experiment [1] was 25.1%; in experiment [2], 38.4%; in experiment [3], 63%; in experiment [4], 22.9%; in experiment [5] it was 39.5%; in experiment [6], 84.8% (active).
With `O/N=C(\C(=N/O)Nc1ccc(-c2ccc(NC(=N/O)/C(=N\O)c3ccccc3)cc2)cc1)c1ccccc1`, the growth inhibition in experiment [1] was 7.35%; in experiment [2], -43.4%; in experiment [3] it was -8.5%; in experiment [4], 1.45%; in experiment [5] it was -14.4%; in experiment [6] it was 1.1%.
For the compound `COC1(c2ccccc2)N=C(c2ccc([N+](=O)[O-])cc2)OC1(C)C` (stereo not drawn), the growth inhibition in experiment [1] was 4%; in experiment [2], 1.7%; in experiment [3], 6.1%; in experiment [4] it was 38%; in experiment [5], -4.85%; in experiment [6], -4.8%.
